These results are taken from PubChem BioAssay (NCATS).

Each structure is given as a SMILES string. Values without a mark were called inactive. Records with an inconclusive call do not appear. The source made the active and inactive calls. Unless noted, the call rests on the fitted dose curve; in most records, active means well fitted curve in the direction sought with a large enough effect; inconclusive means small, poorly fitted or top-dose-only effect, or another doubt; inactive means no such curve, though single readings can be large; an effect the other way counts as inactive or inconclusive.

The target in assay [1] is Endonuclease 4 (Escherichia coli (strain K12)) (UniProt P0A6C1). Nature of the assay: Counterscreen for APE1 Inhibitors: qHTS Validation Assay for Inhibitors of Endonuclease IV (AID 1708). Further: on the % scale 0 is the no-effect control and ±100 the full control effect. The method, boiled down: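 Cleavage of a quenched abasic-site DNA duplex (50 nM, 5'-TAMRA, 3'-BHQ-2) by 2 nM enzyme is followed as fluorescence increase. Compounds are preincubated with enzyme 15 min at room temperature before substrate addition.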
On the technique in general: The purpose of a counterscreen is to sort out artefacts and off-target activity.

Assay [2] can be described thus: qHTS for differential inhibitors of proliferation of Plasmodium falciparum line 7G8 (AID 1815).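 Further: potency means the concentration at half of the fitted maximal effect; parasite growth measured after three days of incubation.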 In general terms: Quantitative high-throughput screening tests each substance at several concentrations.
The nature of assay [3]: qHTS for differential inhibitors of proliferation of Plasmodium falciparum line 3D7 (AID 1876).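 Further: parasite growth measured after three days of culture; 0% = vehicle wells and -100% = reference inhibitor wells.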
Assay [4] is described as follows: qHTS for differential inhibitors of proliferation of Plasmodium falciparum line Dd2 (AID 1882).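 Further: series mostly up to about 29 µM; compound exposure of 72 h on infected erythrocytes; plate controls were DMSO vehicle for no effect and 0.29 µM artemisinin for full effect; nearly all actives have a fitted effect of over 65% in size.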 The settings on record: Potency: Plasmodium falciparum Dd2 proliferation inhibition. The method, boiled down:
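SYBR Green I DNA fluorescence read-out, ex 485/em 535 nm. Signals were normalized to 0.29 uM artemisinin and DMSO wells, then corrected using vehicle-only plates flanking each stack. Parasite growth ran 72 h in erythrocytes before lysis.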

Assay [5] in a line: qHTS for differential inhibitors of proliferation of Plasmodium falciparum line W2 (AID 1883).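 Further: potency means the concentration at half of the fitted maximal effect; parasites grown with compound for 72 h before lysis and staining.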 The settings on record: Potency: Plasmodium falciparum W2 proliferation inhibition.
The target of assay [6] is ATP-dependent DNA helicase Q1 (Homo sapiens) (UniProt P46063). Nature of the assay: qHTS Validation Assay for Inhibitors of RecQ-Like Dna Helicase 1 (RECQ1) (AID 2353).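 Further: plate controls were DMSO vehicle for no effect and enzyme-free control for full effect.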 The method, boiled down: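 50 nM RECQ1T1 preincubated 15 min with compound in Tris pH 8.0 buffer with MgCl2, DTT, Tween-20 and 2.5 ug/ml poly(dI-dC); started with 200 nM TAMRA/BHQ-2 forked duplex and 2 mM ATP. Unwinding read as fluorescence (525/598 nm), two reads 2 h apart.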

The target in assay [7] is RecQ-like DNA helicase BLM (Homo sapiens) (UniProt P54132). Briefly: qHTS Validation Assay for Inhibitors of Bloom's syndrome helicase (BLM) (AID 2364).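 Further: plate controls were DMSO vehicle for no effect and enzyme-free control for full effect.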 The method, boiled down: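 50 nM BLM preincubated 15 min at room temperature with compound in pH 8.0 Tris buffer containing 2.5 ug/ml poly(dI-dC); started with 200 nM TAMRA/BHQ-2 forked duplex and 2 mM ATP (final). Unwinding read as TAMRA fluorescence increase, two reads 2 h apart.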
RecQ-like DNA helicase BLM (Homo sapiens), sequence (P54132 whole entry, looked up): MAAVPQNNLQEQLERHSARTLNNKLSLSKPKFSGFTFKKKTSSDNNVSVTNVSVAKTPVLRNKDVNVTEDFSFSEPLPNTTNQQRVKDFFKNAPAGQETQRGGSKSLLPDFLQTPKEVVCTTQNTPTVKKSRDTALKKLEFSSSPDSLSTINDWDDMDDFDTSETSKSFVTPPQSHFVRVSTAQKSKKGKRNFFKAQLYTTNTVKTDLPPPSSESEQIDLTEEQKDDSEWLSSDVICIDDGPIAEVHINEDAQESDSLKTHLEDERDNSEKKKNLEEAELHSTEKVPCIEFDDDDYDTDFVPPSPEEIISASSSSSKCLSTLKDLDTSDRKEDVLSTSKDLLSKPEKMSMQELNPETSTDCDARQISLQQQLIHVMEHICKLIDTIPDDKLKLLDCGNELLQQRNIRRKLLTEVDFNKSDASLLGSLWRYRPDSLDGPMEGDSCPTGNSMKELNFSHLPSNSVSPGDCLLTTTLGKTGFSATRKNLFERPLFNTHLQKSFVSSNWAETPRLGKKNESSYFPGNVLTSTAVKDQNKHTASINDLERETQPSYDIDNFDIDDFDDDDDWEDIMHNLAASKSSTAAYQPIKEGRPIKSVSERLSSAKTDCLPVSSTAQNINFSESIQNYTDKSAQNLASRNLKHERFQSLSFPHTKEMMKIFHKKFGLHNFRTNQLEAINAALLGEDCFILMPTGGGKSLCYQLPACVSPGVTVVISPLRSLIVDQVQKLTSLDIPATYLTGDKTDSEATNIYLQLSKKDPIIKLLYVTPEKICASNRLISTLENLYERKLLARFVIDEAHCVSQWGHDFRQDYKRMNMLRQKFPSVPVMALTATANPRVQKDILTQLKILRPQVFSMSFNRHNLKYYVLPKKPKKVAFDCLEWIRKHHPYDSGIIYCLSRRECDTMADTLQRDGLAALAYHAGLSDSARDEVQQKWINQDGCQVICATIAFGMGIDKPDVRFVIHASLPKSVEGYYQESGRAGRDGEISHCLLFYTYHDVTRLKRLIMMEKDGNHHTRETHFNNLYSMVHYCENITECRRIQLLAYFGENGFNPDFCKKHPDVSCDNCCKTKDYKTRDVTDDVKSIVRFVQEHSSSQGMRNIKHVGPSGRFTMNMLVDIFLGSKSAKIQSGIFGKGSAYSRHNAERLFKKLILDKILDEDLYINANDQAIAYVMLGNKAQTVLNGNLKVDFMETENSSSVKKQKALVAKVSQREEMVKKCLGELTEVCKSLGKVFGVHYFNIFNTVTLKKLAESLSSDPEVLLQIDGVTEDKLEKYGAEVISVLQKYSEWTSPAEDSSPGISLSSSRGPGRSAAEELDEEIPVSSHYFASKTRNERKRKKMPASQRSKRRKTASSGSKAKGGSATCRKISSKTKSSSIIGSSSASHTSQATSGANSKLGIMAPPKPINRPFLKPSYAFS

Assay [8] is described as follows: Validation screen for inhibitors of Lassa infection (AID 463096; calls by dose curve; further: on the % scale 0 is the no-effect control and ±100 the full control effect).
Assay [9] can be described thus: Validation screen for small molecules that induce DNA re-replication in MCF 10A normal breast cells (AID 463097). Further: 0% is about no effect; nearly all actives have a fitted effect of over 60% in size. The method, boiled down:
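MCF 10A cells exposed to compound 48 hr at 37 C, 5% CO2, then Hoechst-stained 40 min. Laser-scanning imaging of nuclear DNA content (405 nm ex, 500-530 nm em); re-replication scored as rise in nuclei with elevated fluorescence intensity.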

Assay [10] concerns the target Thyrotropin receptor (Homo sapiens) (UniProt P16473). Briefly: qHTS Assay for Antagonists of the Thyroid Stimulating Hormone Receptor (AID 488980). Further: series mostly up to about 58 µM; 0% is about no effect. The method, boiled down:
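TSHR-transfected HEK293 cells (2000/well) in HEPES-buffered HBSS with 70 uM RO 20-1724 were stimulated with 4 nM TSH (EC80, final) in the presence of compound. cAMP was measured by HTRF competition after lysis and 30 min at RT.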

In assay [11] the target is Thyrotropin-releasing hormone receptor (Homo sapiens) (UniProt P34981). Briefly: qHTS for Small Molecule Agonists and Allosteric Enhancers of Human TRH Receptor: Validation Screen for Agonists (AID 493127;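 active means calcium activation more than 3 SD above the typical response in the agonist read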;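 further: intracellular calcium rise by fluo-8 fluorescence before TRH EC20 addition; 0% is about no effect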). The following applies: TRH receptor agonist cell assay; at 2 µM; hits give high values. The method, boiled down: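 TRHR-expressing cells were plated overnight in serum-containing medium, then loaded with fluo-8 calcium dye at room temperature for 30 min–1.5 h. After a 10 s baseline, compound was pin-transferred and calcium fluorescence (ex 480/em 530) read kinetically for agonist response.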
Thyrotropin-releasing hormone receptor (Homo sapiens), sequence (P34981 whole entry, looked up): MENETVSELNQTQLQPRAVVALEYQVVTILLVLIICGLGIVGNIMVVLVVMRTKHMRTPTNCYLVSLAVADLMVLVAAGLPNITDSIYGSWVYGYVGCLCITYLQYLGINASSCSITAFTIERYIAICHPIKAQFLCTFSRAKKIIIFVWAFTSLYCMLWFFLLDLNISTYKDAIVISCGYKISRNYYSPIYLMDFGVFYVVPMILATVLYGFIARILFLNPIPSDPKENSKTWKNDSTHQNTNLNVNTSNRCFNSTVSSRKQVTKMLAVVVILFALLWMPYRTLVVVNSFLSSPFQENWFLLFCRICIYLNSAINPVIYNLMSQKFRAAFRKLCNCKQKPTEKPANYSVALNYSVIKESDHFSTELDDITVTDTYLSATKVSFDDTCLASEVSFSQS

For assay [12], the target named is Galactokinase (Homo sapiens) (UniProt P51570). Nature of the assay: qHTS Validation Assay for Inhibitors of Human Galactokinase (GALK) (AID 493189). Further: 0% is about no effect. The method, boiled down:
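GALK (5 nM) with 35 uM ATP and 100 uM galactose in HEPES pH 8.0 with MgCl2, NaCl, DTT and BSA. Reaction ran 1 h at room temperature. Residual ATP read by Kinase-Glo Plus luminescence.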

Assay [13] in a line: Validation screen for small molecules that induce DNA re-replication in SW480 colon adenocarcinoma cells (AID 504364). Further: 0% is about no effect. The method, boiled down:
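SW480 cells seeded at 250 per well were exposed to compound or DMSO for 48 hr at 37 C, 5% CO2, then stained with Hoechst for 40 min. DNA content per nucleus was imaged (405 nm ex, 500-530 nm em).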

Assay [14] deals with Voltage-gated inwardly rectifying potassium channel KCNH2 (Homo sapiens) (UniProt Q12809). Nature of the assay: qHTS Assay for Small Molecule Inhibitors of the Human hERG Channel Activity (AID 588834).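 Further: top concentration of the series differs between compounds; on the % scale 0 is the no-effect control and ±100 the full control effect; lower thallium flux fluorescence means stronger hERG block; nearly all actives have a fitted effect of over 50% in size.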 The method, boiled down:
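U2OS cells BacMam-transduced with hERG, 2000 cells/well, compound ~10 min at 37 °C before stimulation buffer. FluxOR thallium flux fluorescence read kinetically on FDSS; decrease indicates block; AC50 from Hill fits.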

The target in the next assay is Furin (Homo sapiens) (UniProt P09958). Briefly: Furin counterscreen qHTS for Zika virus inhibitors (AID 1347149). Further: potency means the concentration at half of the fitted maximal effect; nearly all actives have a fitted effect of over 70% in size. The method, boiled down:
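Fluorogenic cleavage of BOC-RVRR-AMC (2 microM final, Km ~15 µM) was monitored (ex 340, em 450 nm) at 37C after 15 min RT preincubation of 5 nM furin with compounds in HEPES pH 7.0 buffer with CaCl2 and Triton X-100. Percent inhibition was fitted to a 4-parameter Hill curve.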

The subject of assay [15] is Zika virus NS2B-NS3 protease (linked construct). Nature of the assay: Confirmatory screen NINDS AMC qHTS for Zika virus inhibitors (AID 1347152). Further: potency means the concentration at half of the fitted maximal effect; nearly all actives have a fitted effect of over 70% in size. The method, boiled down:
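Linked NS2B-NS3 protease, 1 nM, in 10 mM Tris-HCl pH 8.0, 0.01% Tween 20; compounds preincubated 15 min at room temperature. Nle-KRR-AMC 10 microM (Km 18.3 µM); 15-min fluorescence change (340/450 nm) fitted to 4-parameter Hill.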

Assay [16] has as its system Zika virus NS2B-NS3 protease (unlinked complex). Nature of the assay: Confirmatory screen GU AMC qHTS for Zika virus inhibitors (AID 1347153). Further: potency means the concentration at half of the fitted maximal effect; nearly all actives have a fitted effect of over 70% in size. The method, boiled down: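 Unlinked enzyme 25 nM, Tris pH 8.0/0.01% Tween 20; cpd 15 min RT, dark; + AMC substrate 10 µM (Km 18.3 µM); 340/450 nm read at t0 and 15 min; % inhibition → 4-param fit.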
Assay [17] deals with Zika virus NS2B-NS3 protease. Nature of the assay: Primary screen GU AMC qHTS for Zika virus inhibitors (AID 1347154). Further: potency means the concentration at half of the fitted maximal effect; nearly all actives have a fitted effect of over 70% in size. The method, boiled down:
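Unlinked Zika NS2B hydrophilic domain–NS3 protease complex at 25 nM in 10 mM Tris-HCl pH 8.0, 0.01% Tween 20, with an AMC peptide substrate. Fluorescence change (340/450 nm) over 15 min at room temperature, normalized to controls, fitted to 4-parameter Hill.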

A short description of assay [18]: Vero cells viability qHTS for Zika virus inhibitors (AID 1347167). Further: on the % scale 0 is the no-effect control and ±100 the full control effect. The method, boiled down: (§1)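 Cells seeded at 2.5 x 10^5 cells/mL in DMEM with 4% FBS and attached overnight at 37 degrees C, then exposed to compound for 24 to 48 hours. Viability read as ATP content by CellTiter Glo luminescence.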
The nature of assay [19]: HepG2 cells viability qHTS for Zika virus inhibitors (AID 1347168). Further: on the % scale 0 is the no-effect control and ±100 the full control effect. The method, boiled down: as §1
A short description of assay [20]: Tertiary RLuc qRT-PCR qHTS assay for Zika virus inhibitors (AID 1347169). Further: top concentration of the series differs between compounds; on the % scale 0 is the no-effect control and ±100 the full control effect; nearly all actives have a fitted effect of over 55% in size. The method, boiled down:
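Vero cells (1,000/well) infected with recombinant ZIKV-RLuc (Cambodian) at MOI 1-2 after compound addition, 48-72 hrs at 37 degrees C. Live-cell Renilla luciferase substrate added; luminescence read after 1-1.5 hrs.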
(In general: Quantitative PCR measures a nucleic acid by following its amplification.)

Assay [21] can be described thus: Primary qHTS for small molecule stabilizers of the endoplasmic reticulum resident proteome: Secreted ER Calcium Modulated Protein (SERCaMP) assay (AID 1508630). Further: on the % scale 0 is the no-effect control and ±100 the full control effect. The method, boiled down:
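GLuc-SERCaMP-expressing SH-SY5Y cells, pretreated 16 h with compound, are challenged with thapsigargin to empty ER calcium stores; after 4 h, coelenterazine is added directly to the medium and luminescence is imaged.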

Furin (Homo sapiens), sequence (P09958 whole entry, looked up): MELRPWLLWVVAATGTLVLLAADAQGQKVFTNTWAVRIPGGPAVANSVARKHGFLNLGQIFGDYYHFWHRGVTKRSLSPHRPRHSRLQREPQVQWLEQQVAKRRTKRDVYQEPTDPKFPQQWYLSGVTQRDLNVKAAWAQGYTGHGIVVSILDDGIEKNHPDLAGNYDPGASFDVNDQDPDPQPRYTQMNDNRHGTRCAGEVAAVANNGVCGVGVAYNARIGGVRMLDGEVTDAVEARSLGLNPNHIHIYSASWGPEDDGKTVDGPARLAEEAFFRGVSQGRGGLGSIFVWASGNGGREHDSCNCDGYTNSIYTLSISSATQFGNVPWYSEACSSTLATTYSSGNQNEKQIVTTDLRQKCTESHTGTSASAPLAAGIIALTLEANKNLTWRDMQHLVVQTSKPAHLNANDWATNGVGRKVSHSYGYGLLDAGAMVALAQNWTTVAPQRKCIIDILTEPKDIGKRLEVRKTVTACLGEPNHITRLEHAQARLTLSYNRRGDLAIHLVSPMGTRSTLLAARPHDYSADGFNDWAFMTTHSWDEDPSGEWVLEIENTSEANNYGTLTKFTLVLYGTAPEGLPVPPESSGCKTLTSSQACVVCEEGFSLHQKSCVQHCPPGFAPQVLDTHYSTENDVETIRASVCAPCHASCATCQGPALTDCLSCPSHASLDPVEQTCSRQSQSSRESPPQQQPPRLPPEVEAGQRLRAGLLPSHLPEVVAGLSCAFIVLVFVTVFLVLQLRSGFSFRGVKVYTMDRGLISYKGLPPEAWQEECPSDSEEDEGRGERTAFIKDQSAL
Thyrotropin receptor (Homo sapiens), sequence (P16473 whole entry, looked up): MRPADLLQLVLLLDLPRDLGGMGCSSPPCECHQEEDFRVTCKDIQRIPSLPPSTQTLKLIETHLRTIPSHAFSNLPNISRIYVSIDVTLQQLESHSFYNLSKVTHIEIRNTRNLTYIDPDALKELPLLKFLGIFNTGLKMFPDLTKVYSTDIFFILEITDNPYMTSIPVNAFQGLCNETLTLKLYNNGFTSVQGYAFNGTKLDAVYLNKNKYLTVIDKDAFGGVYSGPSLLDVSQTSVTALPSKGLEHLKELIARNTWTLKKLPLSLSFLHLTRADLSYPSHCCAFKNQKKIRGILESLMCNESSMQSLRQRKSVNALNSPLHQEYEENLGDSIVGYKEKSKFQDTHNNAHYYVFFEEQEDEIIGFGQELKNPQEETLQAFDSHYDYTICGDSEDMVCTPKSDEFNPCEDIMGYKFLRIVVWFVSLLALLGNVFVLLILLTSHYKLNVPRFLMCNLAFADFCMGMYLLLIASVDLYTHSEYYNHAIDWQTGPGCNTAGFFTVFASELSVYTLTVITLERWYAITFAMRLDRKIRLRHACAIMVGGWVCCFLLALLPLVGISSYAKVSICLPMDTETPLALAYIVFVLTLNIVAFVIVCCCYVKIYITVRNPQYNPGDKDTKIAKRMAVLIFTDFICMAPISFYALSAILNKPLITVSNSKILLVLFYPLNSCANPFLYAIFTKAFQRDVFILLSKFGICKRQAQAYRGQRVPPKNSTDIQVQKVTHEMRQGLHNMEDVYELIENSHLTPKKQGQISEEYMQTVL
Voltage-gated inwardly rectifying potassium channel KCNH2 (Homo sapiens), sequence (Q12809 whole entry, looked up): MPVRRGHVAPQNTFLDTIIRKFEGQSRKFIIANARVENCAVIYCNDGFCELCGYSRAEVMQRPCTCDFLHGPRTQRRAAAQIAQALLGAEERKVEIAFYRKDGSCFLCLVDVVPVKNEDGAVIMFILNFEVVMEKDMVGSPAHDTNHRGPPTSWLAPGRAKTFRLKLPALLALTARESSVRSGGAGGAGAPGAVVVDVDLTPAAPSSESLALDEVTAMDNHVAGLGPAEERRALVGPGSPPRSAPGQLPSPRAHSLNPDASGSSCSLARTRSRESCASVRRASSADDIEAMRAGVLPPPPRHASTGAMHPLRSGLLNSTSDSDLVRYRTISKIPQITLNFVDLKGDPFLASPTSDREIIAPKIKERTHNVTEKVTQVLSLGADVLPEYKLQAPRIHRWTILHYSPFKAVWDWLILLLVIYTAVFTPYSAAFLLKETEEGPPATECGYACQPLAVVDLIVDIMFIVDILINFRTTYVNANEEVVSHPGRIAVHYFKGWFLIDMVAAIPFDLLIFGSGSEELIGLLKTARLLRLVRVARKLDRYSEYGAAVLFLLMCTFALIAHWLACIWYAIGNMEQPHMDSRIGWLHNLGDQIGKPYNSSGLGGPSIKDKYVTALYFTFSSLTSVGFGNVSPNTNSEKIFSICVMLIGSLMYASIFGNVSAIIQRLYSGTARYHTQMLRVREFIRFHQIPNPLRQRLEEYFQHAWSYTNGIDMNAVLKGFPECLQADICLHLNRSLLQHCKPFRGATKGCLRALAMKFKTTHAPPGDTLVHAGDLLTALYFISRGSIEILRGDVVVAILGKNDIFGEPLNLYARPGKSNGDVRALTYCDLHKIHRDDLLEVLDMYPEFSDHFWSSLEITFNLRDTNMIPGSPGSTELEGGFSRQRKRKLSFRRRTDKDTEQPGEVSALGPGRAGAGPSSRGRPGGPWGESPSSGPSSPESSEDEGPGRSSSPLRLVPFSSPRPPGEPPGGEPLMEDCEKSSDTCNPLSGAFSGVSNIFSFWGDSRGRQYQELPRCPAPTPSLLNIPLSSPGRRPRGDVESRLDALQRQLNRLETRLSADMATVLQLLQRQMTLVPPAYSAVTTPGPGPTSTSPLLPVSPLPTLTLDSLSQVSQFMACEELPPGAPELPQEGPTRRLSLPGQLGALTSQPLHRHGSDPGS
Galactokinase (Homo sapiens), sequence (P51570 whole entry, looked up): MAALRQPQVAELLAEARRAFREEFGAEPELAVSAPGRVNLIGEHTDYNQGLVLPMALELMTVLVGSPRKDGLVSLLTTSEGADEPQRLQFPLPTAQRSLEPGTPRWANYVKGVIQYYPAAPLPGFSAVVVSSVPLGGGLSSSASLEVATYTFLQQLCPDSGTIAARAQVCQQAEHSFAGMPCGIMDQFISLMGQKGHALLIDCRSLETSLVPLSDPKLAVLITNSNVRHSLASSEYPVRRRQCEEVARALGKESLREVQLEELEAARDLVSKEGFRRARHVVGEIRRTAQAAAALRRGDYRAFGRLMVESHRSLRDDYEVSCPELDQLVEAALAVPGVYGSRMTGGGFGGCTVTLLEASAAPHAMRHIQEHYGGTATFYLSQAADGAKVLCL

For `COC(=O)c1cc2c(cn1)[nH]c1ccccc12`, the result in assay [1], in [10] and in assay [12] was inactive. For the same compound, the Potency in [2] is 11.2 µM (active); in [5] it was 12.6 µM (active); with Furin (Homo sapiens), 24.1 µM (active); in assay [15], 24.1 µM (active); in assay [16] it was 24.1 µM (active); in assay [17], 23.8 µM (active). For the same compound, the Potency entry in [3], in [4], in assay [6], in [7], in assay [8] and in assay [9] was “inactive” each time. In addition, the Potency entry in assay [13], in [14], in assay [18], in assay [19], in assay [20] and in [21] was “inactive” in each case. Moreover, in assay [11], the activation was 1.44%.
